Among the data in PubChem BioAssay are log fold change Tl+ flux values, retold here.

Several values for one entry are separate records, joined by “and”; a condition that tells them apart may be missing. Equal values may be shown once. A number with no mark means an inactive call. Activity calls are given as the source filed them.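 The calls were made as follows: active = thallium flux through the channel raised or lowered by more than 3 SD from vehicle-only wells, actives on both sides; inactive = the rest.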

Common to all, as to assay: BK channel mutant inhibitors and activators – cell-based, U2OS BacMam, thallium flux, beta subunits, selectivity assay, profiling panel (AID 1259406);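 also: initial slope of Thallos dye fluorescence rise after thallium is added; log ratio against the mean of 0.3% DMSO vehicle wells on the same plate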
The subject of one assay is F380Y/beta2Delta. The conditions noted are these: U2OS BacMam BK variants, at 30 µM.
The next assay concerns F380Y/beta4. The conditions noted are these: U2OS BacMam BK variants, at 30 µM.
Assay [1] addresses Calcium-activated potassium channel subunit alpha-1 (Homo sapiens) + Leucine-rich repeat-containing protein 26 (Homo sapiens) (UniProt Q12791+Q2I0M4). The conditions noted are these: U2OS BacMam BK variants, F380Y/Slo1WT/gamma1, at 30 µM.
Another assay concerns R275C. Particulars: U2OS BacMam BK variants, at 30 µM.
The next assay concerns R275C/beta1. Particulars: U2OS BacMam BK variants, at 30 µM.
A further assay relates to R275C/beta2Delta. The conditions noted are these: U2OS BacMam BK variants, at 30 µM.
Another assay relates to R275C/beta4. Particulars: U2OS BacMam BK variants, at 30 µM.
For the next assay, the system named is R275C/Slo1WT/beta2. The conditions noted are these: U2OS BacMam BK variants, at 30 µM.

Sequence of Calcium-activated potassium channel subunit alpha-1 (Homo sapiens) + Leucine-rich repeat-containing protein 26 (Homo sapiens) (Q2I0M4 whole entry, looked up, one chain of several): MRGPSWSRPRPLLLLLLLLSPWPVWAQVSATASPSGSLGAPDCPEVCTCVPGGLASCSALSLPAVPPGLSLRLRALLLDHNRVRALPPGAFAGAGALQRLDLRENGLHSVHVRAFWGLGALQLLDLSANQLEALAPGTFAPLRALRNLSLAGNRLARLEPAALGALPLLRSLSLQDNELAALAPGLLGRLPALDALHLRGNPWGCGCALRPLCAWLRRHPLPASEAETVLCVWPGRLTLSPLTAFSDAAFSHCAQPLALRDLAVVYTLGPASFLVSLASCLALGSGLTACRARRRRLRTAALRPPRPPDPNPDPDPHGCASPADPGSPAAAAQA

`CCCN[C@H]1CCc2nc(N)sc2C1`: the log fold change Tl+ flux with F380Y/beta2Delta is 0.0149 and -0.064; with F380Y/beta4, 0.049; in assay [1], -0.0398 and 0.00679; in the assay on R275C, -0.0132 and -0.0398; with R275C/beta1 it was -0.0125 and -0.021; with R275C/beta2Delta, -0.0052 and -0.0245. For the same compound, the log fold change Tl+ flux was 0.000139 in the assay with R275C/beta4 and 0.0182 in the assay with R275C/Slo1WT/beta2.
Take `CC(C)(C(=O)c1cccnc1)c1cccnc1`: the log fold change Tl+ flux was -0.0492 in the assay on F380Y/beta2Delta; -0.00737 with F380Y/beta4; -0.0176 in assay [1]; -0.0634 in the assay with R275C; 0.0377 in the assay with R275C/beta1; -0.0241 in the assay on R275C/beta2Delta. Also, the log fold change Tl+ flux in the assay on R275C/beta4 was 0.0328; in the assay on R275C/Slo1WT/beta2, 0.0667.
Consider `C#C[C@]1(O)CC[C@H]2[C@@H]3CCc4cc(OC)ccc4[C@H]3CC[C@@]21C`, for which the log fold change Tl+ flux was -0.0353 in the assay on F380Y/beta2Delta; 0.0115 in the assay on F380Y/beta4; -0.0403 in assay [1]; -0.0453 in the assay with R275C; 0.019 in the assay on R275C/beta1; -0.00738 with R275C/beta2Delta. For the same compound, the log fold change Tl+ flux in the assay on R275C/beta4 was 0.00852; in the assay with R275C/Slo1WT/beta2, -0.04.
For `O=C1N(c2ccccc2)c2ccccc2C1(Cc1ccncc1)Cc1ccncc1`, the log fold change Tl+ flux in the assay with F380Y/beta2Delta was -0.0915; with F380Y/beta4 it was -0.0921; in assay [1], -0.0557; in the assay with R275C, -0.00568; in the assay with R275C/beta1 it was 0.0135; with R275C/beta2Delta, 0.00649. The log fold change Tl+ flux in the assay on R275C/beta4 is -0.0197; with R275C/Slo1WT/beta2, -0.0252.
Regarding `O=c1[nH]cnc2c1ncn2[C@H]1CC[C@@H](CO)O1`, the log fold change Tl+ flux is 0.0117 in the assay on F380Y/beta2Delta; -0.00261 in the assay with F380Y/beta4; 0.0216 in assay [1]; -0.0353 with R275C; -0.00622 with R275C/beta1; -0.00829 with R275C/beta2Delta. Further, the log fold change Tl+ flux with R275C/beta4 is 0.000837; in the assay with R275C/Slo1WT/beta2 it was 0.00413.
As for `CCN1CCC[C@H]1CNC(=O)c1cc(S(N)(=O)=O)ccc1OC`, the log fold change Tl+ flux in the assay on F380Y/beta2Delta is -0.0214; with F380Y/beta4, -0.00754; in assay [1], 0.0207; with R275C it was -0.000435; with R275C/beta1, -0.0215; with R275C/beta2Delta it was -0.02. For the same compound, the log fold change Tl+ flux in the assay on R275C/beta4 is 0.0473; in the assay with R275C/Slo1WT/beta2, -0.0273.
`CCCN1CCCC[C@H]1C(=O)Nc1c(C)cccc1C`: the log fold change Tl+ flux in the assay on F380Y/beta2Delta was 0.0505; with F380Y/beta4, 0.0334; in assay [1] it was -0.0126; in the assay with R275C, 0.0086; in the assay with R275C/beta1, 0.0221; in the assay with R275C/beta2Delta, 0.0105. The log fold change Tl+ flux is 0.0113 in the assay with R275C/beta4 and 0.0315 in the assay with R275C/Slo1WT/beta2.
For the compound `CN(C/C=C/C#CC(C)(C)C)Cc1cccc2ccccc12`, the log fold change Tl+ flux with F380Y/beta2Delta is -0.0506; in the assay on F380Y/beta4, -0.0252; in assay [1], 0.0229; with R275C, -0.0273; in the assay with R275C/beta1, -0.3 (active); in the assay with R275C/beta2Delta, -0.238 (active). Moreover, the results for the log fold change Tl+ flux in the assay with R275C/beta4 and with R275C/Slo1WT/beta2 were -0.00168 and 0.012, respectively.
As for `NC(=O)OCC(COC(N)=O)c1ccccc1`, the log fold change Tl+ flux is 0.0149 with F380Y/beta2Delta; 0.0205 with F380Y/beta4; 0.0713 in assay [1]; -0.054 with R275C; 0.0281 with R275C/beta1; 0.019 in the assay on R275C/beta2Delta. Moreover, the log fold change Tl+ flux in the assay on R275C/beta4 was -0.0181; in the assay on R275C/Slo1WT/beta2 it was 0.0103.
As to `C[C@@H]1C[C@H]2[C@@H]3C[C@H](F)C4=CC(=O)C(Cl)=C[C@]4(C)[C@@]3(F)[C@@H](O)C[C@]2(C)[C@@]1(O)C(=O)CO`, the log fold change Tl+ flux with F380Y/beta2Delta was -0.0145; with F380Y/beta4, 0.131 (active); in assay [1] it was 0.0637; in the assay on R275C it was 0.0158; in the assay with R275C/beta1, 0.354 (active); in the assay on R275C/beta2Delta it was 0.0934. Also, the values for the log fold change Tl+ flux in the assay with R275C/beta4 and in the assay on R275C/Slo1WT/beta2 were 0.148 (active) and 0.0468, respectively.
As for `CNCC(O)c1ccc(O)c(O)c1` (stereo not given), the log fold change Tl+ flux with F380Y/beta2Delta is 0.0367; with F380Y/beta4, -0.0084; in assay [1], 0.0503; in the assay with R275C it was 0.0399; with R275C/beta1, -0.0203; with R275C/beta2Delta, -0.0287. In addition, the values for the log fold change Tl+ flux with R275C/beta4 and with R275C/Slo1WT/beta2 were -0.0313 and -0.0974, respectively.
For the compound `Nc1nc2c(ncn2CCC(CO)CO)c(=O)[nH]1`, the log fold change Tl+ flux in the assay with F380Y/beta2Delta is -0.015; in the assay with F380Y/beta4, -0.0159; in assay [1] it was -0.013; in the assay with R275C it was 0.00432; in the assay with R275C/beta1 it was 0.00335; with R275C/beta2Delta, 0.0147. For the same compound, the values for the log fold change Tl+ flux in the assay on R275C/beta4 and in the assay with R275C/Slo1WT/beta2 were -0.0144 and -0.0115, respectively.
As for `CC1(C)O[C@@H]2C[C@H]3[C@@H]4C[C@H](F)C5=CC(=O)C=C[C@]5(C)[C@@]4(F)[C@@H](O)C[C@]3(C)[C@]2(C(=O)CO)O1`, the log fold change Tl+ flux was 0.13 (active) in the assay on F380Y/beta2Delta; 0.186 (active) with F380Y/beta4; 0.0484 in assay [1]; 0.0785 in the assay with R275C; 0.14 (active) in the assay with R275C/beta1; 0.157 (active) in the assay with R275C/beta2Delta. In addition, the log fold change Tl+ flux with R275C/beta4 was 0.0574; with R275C/Slo1WT/beta2 it was 0.0265.
For the compound `O=C1CC2(CCCC2)CC(=O)N1CCCCN1CCN(c2ncccn2)CC1`, the log fold change Tl+ flux with F380Y/beta2Delta is 0.0619; in the assay with F380Y/beta4, 0.0587; in assay [1], 0.00932; in the assay on R275C, 0.00417; in the assay on R275C/beta1, 0.0329; with R275C/beta2Delta, -0.0367. Besides, the log fold change Tl+ flux in the assay with R275C/beta4 is 0.0017; with R275C/Slo1WT/beta2 it was -0.02.
Consider `CC(=O)NS(=O)(=O)c1ccc(N)cc1`, for which the log fold change Tl+ flux was 0.0558 with F380Y/beta2Delta; 0.0262 in the assay on F380Y/beta4; -0.0364 in assay [1]; 0.0168 with R275C; -0.00538 in the assay on R275C/beta1; -0.00501 in the assay with R275C/beta2Delta. Besides, the values for the log fold change Tl+ flux in the assay on R275C/beta4 and with R275C/Slo1WT/beta2 were -0.00232 and 0.00853, respectively.
